Screens: PubChem BioAssay, several laboratories
CF NFkB inh = blocks PAF-induced NF-kB reporter in cystic fibrosis cells. hit rate 0.86% among 360,000. KKLEB NF-kB-GFP reporter, GFP fluorescence overnight. inhibition, % at 5 µM;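 active = at least 50% inhibition at 5 µM, scaled per plate between neutral and stimulator controls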;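 also: PAF is a Pseudomonas aeruginosa culture filtrate used as stimulus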
TROY NFkB inh = inhibitors of TROY-dependent NF-kB signaling | Q293 LMP1-TROYcd NF-kB luciferase reporter, 4 h | inhibition, % at 10 µM | hit rate 0.98% among 360,000 | AID 1347056;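 active = compounds whose plate-normalised and pattern-corrected inhibition of the luciferase reporter signal at the single screening dose is 50% or more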
TWEAK Fn14 block = inhibitors of TWEAK-Fn14 interaction signaling; inhibition, % at 10 µM; hit rate 2% among 360,000; TWEAK-stimulated Fn14 reporter cells, luciferase luminescence, 8 h; in the data active = inhibition above about 50%
EWS-Fli inh = EWS/Fli transcriptional activity inhibition; A673 NR0B1-luciferase reporter, viability-normalised; inhibition, % at 12.6 µM; hit rate 0.67% among 350,000;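 active = mean inhibition of at least 50% after viability correction, with every replicate also passing that limit; inconclusive = mean reaches 50% but only one of two replicates passes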;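 also: firefly luciferase signal divided by Alamar Blue viability fluorescence both relative to DMSO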
KKLEB cytotox = counter-screen for CF NF-kB inhibitors: cytotoxicity. KKLEB CF airway cells viability, ATPlite luminescence, overnight; active compounds read low; cells stimulated with P. aeruginosa culture filtrate. activity change (cytotoxicity), % at 5 µM. hit rate 0.36% among 360,000. AID 602141;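 active = corrected activity change at or below -50% at 5 µM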
LGR2 inh = Drosophila LGR2 receptor signaling inhibition; HEK293 LGR2, CRE-luciferase, bursicon-stimulated, 4 h; inhibition, % at 9.99 µM; hit rate 0.35% among 380,000;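 active = drop in luminescence signal, shown as inhibition above about 50% in the replicate tests, limit read from the data, passing the limit was not always enough; inconclusive = probably only some replicates passing the limit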;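 also: agonist challenge used bursicon conditioned medium at about half maximal strength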
Hits are given with their value; n = inactive; u = inconclusive; x = no result given. An excerpt weighted towards active compounds, which were near 2.6% of everything screened.

SMILES	CF NFkB inh	TROY NFkB inh	TWEAK Fn14 block	EWS-Fli inh	KKLEB cytotox	LGR2 inh
COc1cc2c(c(OC)c1OC)-c1ccc(NC(=O)c3ccccc3)c(=O)cc1[C@@H](NC(C)=O)CC2	n	n	n	54	n	n
Cc1cc(C)c(C)c(S(=O)(=O)ON2C(=O)c3ccccc3C2=O)c1C	69	n	n	56	-53	n
O=C(Nc1ccc(OCC(F)(F)C(F)F)c(C(F)(F)F)c1)c1ccccc1	n	n	n	x	n	x
NS(=O)(=O)c1c(Sc2ccccc2C(=O)O)ccc2ccccc12	n	n	54	n	n	n
CCc1cc2c(=O)nc3n(c2s1)Cc1ccccc1/C3=C(/O)c1ccc(F)cc1	n	n	100.2	x	n	n
O=c1[nH]c(=O)n(C2CC(O)C(CO)O2)cc1Br (stereo unspecified)	n	n	n	n	n	n
COC(=O)c1ccc(NC(=O)c2cccc(N3C(=O)CCC3=O)c2)cc1	n	n	n	n	n	n
c1ccc(N2CCCCC2)c(Nc2nc3ccccc3n3cnnc23)c1	n	n	n	n	n	n
CC(C)Oc1ccc(F)cc1-c1cc(C(=O)NCc2cc(C(F)(F)F)cc(C(F)(F)F)c2)[nH]n1	n	n	51	n	n	n
Fc1ccc(-n2nnc(-c3cnc4ccccc4c3)n2)cc1	n	73	94	n	n	79
OC(c1cc(-c2cccc(Cl)c2)nc2ccccc12)C1CCCCN1 (stereo unspecified)	n	n	n	n	n	n
CCOc1ccccc1/C=C(/NC(=O)c1ccccc1)C(=O)N(CC)CC	n	50	58	n	n	n
COc1cc(/C=C/C(=O)c2ccc(F)cc2)cc(OC)c1OC	n	n	84.2	n	n	x
CC(C)(C)OC(=O)CC[C@]12N=C(c3ccc(OCCCO)cc3)O[C@H]1c1ccccc1CN(C(=O)c1ccccc1)C2=O	x	x	x	n	x	x
COc1ccc(N=Cc2cc(Cl)ccc2O)cc1Cl	n	n	n	n	n	n
CC(=O)N(C)C[C@H]1Oc2ncc(C#Cc3ccccc3)cc2C(=O)N([C@H](C)CO)C[C@@H]1C	x	x	x	n	x	n
Cc1cccc(C(=O)OCC(=O)c2ccc3c(c2)OCCO3)c1O	n	54	n	n	n	n
C/C(=N\Nc1nc2ccccc2s1)c1ccc(Br)s1	n	n	51	n	n	n
CCOc1ccc(CNC(=O)C2CCCN(S(C)(=O)=O)C2)cc1OC (stereo unspecified)	n	n	92	x	n	n
Clc1ccc(/C=C/c2nc3ccccc3[nH]2)cc1	n	n	81	x	-74	x
O=C1C(Cl)=C(N2CCC(C(=O)O)CC2)C(=O)c2ccccc21	n	n	n	x	n	x
CSc1ccc(/C=N/NC(=O)c2ccc(-n3cnnn3)cc2)cc1	n	n	55	n	n	n
Cc1ccc(S(=O)(=O)Nc2ccc3c(c2)C(=O)N([C@H](C)CO)C[C@@H](C)[C@H](CN(C)Cc2ccccc2)OCCCC[C@@H](C)O3)cc1	x	x	x	n	x	n
O=c1oc2ccccc2cc1-c1csc(NN=C2CCCCC2)n1	n	n	n	x	n	x
COc1ccc(-c2cnc3c(c2)C(=O)N([C@H](C)CO)C[C@@H](C)[C@H](CN(C)C(=O)C2CCCCC2)O3)cc1	x	x	x	n	x	n
SMILES	CF NFkB inh	TROY NFkB inh	TWEAK Fn14 block	EWS-Fli inh	KKLEB cytotox	LGR2 inh
CCOc1ccccc1NC(=O)c1nc(S(=O)(=O)Cc2cccc(C)c2)ncc1Cl	87.0	70.5	78.5	58.4	-102.2	n
CO[C@@H]1CC[C@H]2CCN(C)C(=O)C[C@@H](c3ccccc3)CN(C)C(=O)c3cc(C#N)ccc3OC[C@H]1O2	x	x	x	n	x	n
C[C@@H]1CN([C@H](C)CO)C(=O)c2cc(C#CCN(C)C)cnc2O[C@H]1CN(C)Cc1ccc(C(=O)O)cc1	x	x	x	n	x	n
COC1C=CC=C(C)C(=O)NC2=CC(=O)C(N)=C(CC(C)CC(OC)C(O)C(C)C=C(C)C1OC(N)=O)C2=O (stereo unspecified)	64	n	70	n	n	n
COc1ccc(-c2ccc3oc(-c4ccc(OC)cc4)c(C#CCO)c3c2)cc1	n	n	53	n	n	n
C[C@H]1CN([C@@H](C)CO)C(=O)c2cc(NC(=O)Nc3ccc(C(F)(F)F)cc3)ccc2O[C@@H]1CN(C)Cc1ccc(Cl)c(Cl)c1	x	x	x	58	x	n
COc1ccc(NC(=O)Nc2cccc3c2O[C@H](CN(C)C(=O)Nc2cccc4ccccc24)[C@@H](C)CN([C@@H](C)CO)C3=O)cc1	x	x	x	n	x	n
CCCCCc1ccc(-c2ccc(/C=C/C(N)=O)cc2)nc1	n	n	n	x	n	n
Cc1onc(C(=O)N2CCC(C(N)=O)CC2)c1-c1ccccc1Cl	n	n	87	x	n	x
O=c1cc(CCl)[nH]c2nc3ccccc3n12	n	n	n	n	n	n
COc1ccc(NC(=O)CSc2nc(N)c(C#N)cc2C#N)cc1	n	n	n	n	n	n
COc1ccc(CN(C)C[C@@H]2OCCCC[C@@H](C)Oc3ccc(NC(=O)c4ccccc4)cc3C(=O)N([C@@H](C)CO)C[C@@H]2C)cc1	x	x	x	n	x	n
COCC(=O)N[C@H]1C=C[C@@H](CC(=O)NCc2ccccc2OC)O[C@H]1CO	x	x	x	n	x	n
C/C=C/c1cnc2c(c1)C(=O)N([C@H](C)CO)C[C@@H](C)[C@@H](CN(C)Cc1cncnc1)O2	x	x	x	n	x	n
COc1ccc(C(=O)/C=C/c2ccccc2)c(O)c1	n	n	n	n	n	x
C[C@@H]1CN([C@H](C)CO)C(=O)Cc2cc(NS(=O)(=O)c3cccs3)ccc2O[C@H]1CN(C)Cc1ccc(C(F)(F)F)cc1	x	x	x	n	x	n
CC(C)=CCc1c(O)cc(O)c2c(=O)c(O[C@@H]3O[C@@H](C)[C@H](O)[C@@H](O)[C@H]3O)c(-c3ccc(O)cc3)oc12	68	n	n	x	n	x
c1ccc(CNc2ncnc3sc4c(c23)CCC4)nc1	n	n	n	x	n	n
COc1ccc2sc(NC(=O)c3ccco3)nc2c1	n	n	70	n	n	75
C[C@@H]1CN([C@@H](C)CO)C(=O)Cc2cc(NC(=O)Nc3ccc(F)cc3)ccc2O[C@@H]1CN(C)Cc1ccc(Cl)c(Cl)c1	52	n	60	n	n	n
CCCCc1c(-c2ccccc2OC)ncn1CCc1ccccc1OC	x	55	n	n	x	n
CCN1CCN(CC(=O)Nc2sc3c(c2C#N)CCC(C)C3)CC1 (stereo unspecified)	n	x	78	x	n	n
c1ccc(-c2csc(Nc3ccc4c(c3)OCCO4)n2)cc1	n	58	n	x	n	x
COc1cc(NC(=O)N2CCNC2=O)cc(C(=O)Nc2cccc(C(F)(F)F)c2)c1	n	n	n	59.4	n	n
COc1ccc(S(=O)(=O)Nc2ccc3c(c2)C(=O)N([C@@H](C)CO)C[C@@H](C)[C@H](CN(C)S(=O)(=O)c2ccc(F)cc2)OCCCC[C@@H](C)O3)cc1	x	x	x	n	x	n
Cc1sc2ncnc(SCC(=O)N3CCC(c4noc5ccc(F)cc45)CC3)c2c1C	n	n	n	x	n	n
CN1CCN(C(=O)C[C@H]2C[C@H]3c4cc(NC(=O)Cc5ccncc5)ccc4O[C@H]3[C@H](CO)O2)CC1	x	x	x	n	x	n
C[C@H]1CN([C@@H](C)CO)C(=O)Cc2cc(NC(=O)CCCCCC(=O)Nc3ccccc3N)ccc2O[C@H]1CN(C)CC1CCCCC1	x	x	x	60	x	n
Cc1cc(C)n(/N=C/c2cc([N+](=O)[O-])ccc2O)c(=O)c1	n	60	n	n	n	n
CN(C)CC(=O)Nc1ccc2c(c1)[C@H]1C[C@@H](CC(=O)N(C)C)O[C@@H](CO)[C@H]1O2	x	x	x	n	x	n
